Assay results reported in PubChem BioAssay.
“And” between values parts separate entries of the source, which are not always exact repeats. Equal entries are not always repeated. Records with an inconclusive call do not appear. For part of these data: Results with a measured potency or affinity are listed apart. The source made the active and inactive calls. Unless noted, the rule behind the calls is not given here.

What was measured:
[1] = target: ATP-dependent translocase ABCB1 (Homo sapiens) (UniProt P08183); assay: MDR1 (ABCB1) efflux transporter inhibition, cell-based (AID 377; in the data active = fluorescence slope change above about 50%); details: MDR1-expressing cells, fluorescent substrate accumulation slope; stronger effect = higher value; concentration not given here
ATP-dependent translocase ABCB1 (Homo sapiens), sequence (P08183 whole entry, looked up): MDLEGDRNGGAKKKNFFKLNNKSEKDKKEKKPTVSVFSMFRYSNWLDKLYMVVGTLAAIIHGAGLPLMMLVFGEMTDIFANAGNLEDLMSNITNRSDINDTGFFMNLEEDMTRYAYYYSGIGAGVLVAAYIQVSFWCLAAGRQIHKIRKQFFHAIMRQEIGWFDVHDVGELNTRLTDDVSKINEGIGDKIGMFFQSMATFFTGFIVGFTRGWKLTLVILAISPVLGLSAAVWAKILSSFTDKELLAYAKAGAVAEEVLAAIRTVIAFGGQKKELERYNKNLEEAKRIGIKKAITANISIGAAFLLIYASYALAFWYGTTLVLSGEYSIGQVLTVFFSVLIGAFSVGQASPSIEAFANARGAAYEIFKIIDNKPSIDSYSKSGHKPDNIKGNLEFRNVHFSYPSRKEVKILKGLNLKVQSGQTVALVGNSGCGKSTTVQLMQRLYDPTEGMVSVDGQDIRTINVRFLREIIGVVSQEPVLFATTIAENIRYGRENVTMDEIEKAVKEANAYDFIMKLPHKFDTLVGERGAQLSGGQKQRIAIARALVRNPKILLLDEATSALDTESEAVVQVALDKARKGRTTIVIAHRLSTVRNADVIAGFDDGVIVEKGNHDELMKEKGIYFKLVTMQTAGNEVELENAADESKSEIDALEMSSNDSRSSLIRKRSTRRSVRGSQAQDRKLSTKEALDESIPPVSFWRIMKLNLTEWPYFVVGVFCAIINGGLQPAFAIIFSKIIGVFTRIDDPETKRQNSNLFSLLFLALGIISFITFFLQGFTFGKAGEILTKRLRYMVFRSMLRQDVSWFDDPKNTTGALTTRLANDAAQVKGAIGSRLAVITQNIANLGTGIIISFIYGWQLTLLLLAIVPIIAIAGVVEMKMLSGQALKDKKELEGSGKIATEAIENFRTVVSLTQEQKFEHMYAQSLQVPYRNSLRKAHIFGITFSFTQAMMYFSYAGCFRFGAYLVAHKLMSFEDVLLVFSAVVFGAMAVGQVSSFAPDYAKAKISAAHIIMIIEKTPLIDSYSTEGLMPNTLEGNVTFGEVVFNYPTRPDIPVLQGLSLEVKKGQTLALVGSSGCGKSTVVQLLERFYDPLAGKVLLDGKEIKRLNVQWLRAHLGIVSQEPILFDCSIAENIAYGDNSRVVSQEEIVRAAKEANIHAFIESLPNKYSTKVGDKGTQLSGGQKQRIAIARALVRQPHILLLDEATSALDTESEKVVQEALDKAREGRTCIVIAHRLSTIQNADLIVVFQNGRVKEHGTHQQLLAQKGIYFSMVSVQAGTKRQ

[2] = polyglutamine-triggered caspase-3 activation inhibitors, cell-based (AID 1583); details: polyglutamine-induced caspase-3 activation, cell assay; stronger effect = higher value;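 tested at 10 µM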
[3] = suppressors of polyQ aggregation in yeast, 75Q-TubU reporter (AID 1593); details: Yeast 75Q polyglutamine aggregation reporter
[4] = rescue of polyQ-huntingtin neuronal dysfunction in worms, whole organism, C. elegans mechanosensory neurons, N-terminal huntingtin (AID 1599); details: touch response, stronger effect = higher value
[5] = inhibitors of mitochondrial cytochrome c release, biochemical, purified mitochondria (AID 1603); details: stronger effect = lower value;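 note: mouse liver mitochondria challenged with calcium chloride; signal normalized to the plate average as 100%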
[6] = inhibitors of polyQ protein aggregation (AID 1604); details: polyglutamine-induced protein aggregation inhibition assay; stronger effect = higher value; tested at 2.5 µM
[7] = protection against mutant huntingtin cytotoxicity, PC12 cells, LDH release (AID 1610); details: PC12 mutant huntingtin toxicity, final LDH at 4 uM, stronger effect = lower value
[8] = enhancers of glutamate uptake in motor neurons, MN-1 cell line (AID 1612); details: MN-1 motor neuron cells, stronger effect = higher value;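 note: tested at 1 µM final; 0% = mean of DMSO vehicle wells on each plate; positive means more glutamate uptake than control and negative means less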
[9] = reducers of polyQ inclusions in PC12 cells, cell-based, NGF-treated PC12, GFPQ80 (AID 1614); details: PC12 NGF-treated GFP-polyQ80 inclusion reduction;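 note: lower means fewer inclusions and 0 means no inclusions at all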
[10] = suppressors of polyglutamine aggregation in yeast, 75Q-TubH (AID 1616); details: S. cerevisiae 75Q-TubH polyglutamine aggregation suppression; stronger effect = higher value
[11] = circadian clock period modulators, cell-based, LOPAC library, luminescence reporter (AID 2774); details: circadian reporter cells, at 7 µM, actives lie on both sides;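 note: values are relative to mean of DMSO wells on each plate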
[12] = hESC survival regulators, cell-based (AID 493140); details: human embryonic stem cell survival screen; stronger effect = higher value;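 note: cells exposed to compounds for four days before counting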
[13] = system: Hepatitis C virus NS3 helicase; assay: HCV NS3 helicase inhibitors, primary screen, biochemical, fluorescence polarization, LOPAC1280 library (AID 687035; in the data active = inhibition above about 37%); details: Purified HCV NS3 helicase, Cy5-dT15 ssDNA binding fluorescence polarization; stronger effect = higher value; concentration not given here
[14] = Cy5 fluorescence quenching or enhancement artefacts, artefact control for HCV NS3 helicase inhibitor project, biochemical, LOPAC1280 (AID 687037); details: Cy5-DNA-NS3h complex fluorescence interference counterscreen
[15] = Cy5 fluorescence interference with SSB-bound oligo, artefact control for HCV NS3 helicase inhibitor project, biochemical, NIH Clinical Collection, E. coli SSB (AID 743268)
[16] = system: Hepatitis C virus NS3 helicase; assay: HCV NS3 helicase inhibitors, primary screen, biochemical, fluorescence polarization, NIH Clinical Collection (AID 743270); details: NS3 helicase binding to Cy5-dT15 DNA, stronger effect = higher value, concentration not given here
[17] = target: Single-stranded DNA-binding protein (Escherichia coli (strain K12)) (UniProt P0AGE0); assay: E. coli SSB displacement from DNA, counter-screen for HCV NS3 helicase inhibitor project, biochemical, fluorescence polarization, NIH Clinical Collection (AID 743271; in the data active = inhibition above about 28%); details: stronger effect = higher value, concentration not given here
[18] = fluorescence interference in NS3h assay format, artefact control for HCV NS3 helicase inhibitor project, biochemical, NIH Clinical Collection (AID 743272); details: fluorescence interference counterscreen, stronger effect = lower value;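 note: HCV NS3 helicase with a Cy5 labelled single stranded DNA probe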
[19] = system: Neuropilin-2 / VEGF-C interaction (human); assay: inhibitors of NRP2–VEGF-C binding, biochemical, microplate binding format, z-score (AID 743281); details: microplate NRP2/VEGF-C binding assay; stronger effect = lower value
[20] = stimulators of nuclear beta-catenin in C2C12, primary screen, imaging, WNT3A-conditioned medium, mouse C2C12, NPC library (AID 1117326; in the data active = nuclear beta-catenin stimulation mostly above about 4.2%, no sharp cut-off; inactive = mostly below about 10%); details: stronger effect = higher value
[21] = stimulators of insulin release from INS-1E, primary screen, cell-based, 5 mM glucose, NPC library (AID 1117329;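 active = compound raises insulin release from rat beta cells at 5 mM glucose, no numeric limit stated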); details: rat INS-1E insulin secretion, at 10 µM, stronger effect = higher value
[22] = growth inhibition of GSK3B-pretreated HCT116 cells – cell-based, CellTiter-Glo, 0.2 to 20 µM (AID 1117336;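 active = compounds lowering colon cancer cell viability after pretreatment blocking the GSK3B kinase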); details: HCT116 viability after GSK3B inhibitor, at 20 µM, stronger effect = higher value
[23] = inhibition of endothelial tube formation, primary screen, imaging, VEGF stimulated, CD31 staining, tube area, NPC library (AID 1117340;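 active = compound that reduces growth-factor-driven endothelial tube area in a mixed cell culture, no cutoff stated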); details: VEGF-stimulated ADSC/ECFC co-culture, at 10 µM, stronger effect = higher value
[24] = glucagon-like peptide 1 release enhancers, primary assay, NCI-H716 cell line, NPC library (AID 1117341;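 active = compound raises GLP1 secretion from the human gut endocrine cells, with no numeric limit stated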); details: NCI-H716 cells, at 10 µM, stronger effect = higher value
[25] = HCT116 colon cancer cell growth inhibition, primary screen, CellTiter-Glo luminescence, NPC library (AID 1117342;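 active = compounds that lower survival of HCT116 colon cancer cells in the luminescence readout, no numeric limit stated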); details: at 20 µM (top of the series)
[26] = CellTiter-Glo luminescent readout of SW480 viability loss, NPC library primary (AID 1117343;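 active = compounds that lower viability of the colon cancer cells in the luminescence readout, with no numeric limit stated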); details: CellTiter-Glo luminescence; at 20 µM (top of the series)
[27] = decreased DLD-1 cellular survival, CellTiter-Glo luminescent readout, NPC compound collection, primary HTS (AID 1117346;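 active = compounds that lower survival of DLD-1 colon cancer cells in the luminescence readout, no cutoff given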); details: DLD-1 viability, CellTiter-Glo luminescence; at 20 µM (top of the series)
[28] = target: 6-phosphogluconate dehydrogenase, decarboxylating (Homo sapiens) (UniProt P52209); assay: 6PGD enzyme inhibitors, primary screen, biochemical, human, recombinant enzyme, NADPH absorbance (AID 1159550;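 active = at least 20% inhibition of 6-phosphogluconate dehydrogenase activity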); details: recombinant 6PGD, NADPH absorbance 341 nm; at 10 µM; stronger effect = higher value
6-phosphogluconate dehydrogenase, decarboxylating (Homo sapiens), sequence (P52209 whole entry, looked up): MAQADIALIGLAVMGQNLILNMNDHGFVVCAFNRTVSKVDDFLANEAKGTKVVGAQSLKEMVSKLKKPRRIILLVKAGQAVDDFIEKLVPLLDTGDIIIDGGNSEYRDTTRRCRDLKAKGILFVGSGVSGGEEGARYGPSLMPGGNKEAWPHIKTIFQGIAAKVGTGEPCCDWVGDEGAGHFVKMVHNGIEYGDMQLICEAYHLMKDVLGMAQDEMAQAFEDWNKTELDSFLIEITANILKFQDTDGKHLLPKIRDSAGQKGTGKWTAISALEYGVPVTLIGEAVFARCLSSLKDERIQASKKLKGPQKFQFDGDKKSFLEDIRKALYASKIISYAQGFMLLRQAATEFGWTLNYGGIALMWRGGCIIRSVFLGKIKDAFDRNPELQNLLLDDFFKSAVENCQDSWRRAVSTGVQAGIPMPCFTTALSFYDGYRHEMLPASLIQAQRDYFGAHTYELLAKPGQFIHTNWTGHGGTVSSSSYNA

[29] = modulation of C. elegans fzo-1 (AID 1259413);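 note: fzo-1 mutant C. elegans worms in liquid wells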; details: C. elegans fzo-1 modulator screen, mean read-out; stronger effect = higher value
[30] = differential killing of epithelial or mesenchymal cells, primary screen, imaging, PC-3E GFP, TEM4-18 mCherry, co-culture (AID 1345086;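 active = compounds killing one labelled cell type while sparing the other, by normalised counts and ratio limits, not self-fluorescent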;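 note: cells exposed to compound for 72 h before imaging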;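 for red/green cell ratio (normalised): normalised mesenchymal count divided by normalised epithelial count so high means epithelial killing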); details: imaging cell counts, at 1 µM
[31] = system: Aerobactin synthetase IucA (Klebsiella pneumoniae); assay: IucA aerobactin synthetase inhibitors, biochemical, Tocris library, absorbance (AID 1345561); details: purified IucA enzyme assay, absorbance (OD) read-out; stronger effect = lower value;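 tested at 8 µM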;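 note: 100% = enzyme without compound and 0% = no enzyme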
[32] = growth inhibition of DIPG glioma cells, dose response, cell-based, SU-DIPG-XVII, MIPE5.0, CellTiter-Glo, qHTS (AID 1347060; cut-off not given, nearly all actives have AC50 up to about 26 µM); details: SU-DIPG-XVII viability, CellTiter-Glo ATP luminescence
[33] = growth inhibition of DIPG glioma cells, dose response, cell-based, SU-DIPG-XIII, MIPE4.0, CellTiter-Glo, qHTS (AID 1347061; cut-off not given, nearly all actives have AC50 up to about 37 µM;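 note: cells exposed to compound for 48 hours before readout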); details: SU-DIPG-XIII viability, CellTiter-Glo ATP luminescence
[34] = growth inhibition of DIPG glioma cells, dose response, cell-based, JHH-DIPG-1, MIPE4.0, CellTiter-Glo, qHTS (AID 1347062; cut-off not given, nearly all actives have AC50 up to about 27 µM); details: JHH-DIPG-1 viability, CellTiter-Glo ATP luminescence
[35] = growth inhibition of DIPG glioma cells, dose response, cell-based, SU-DIPG-IV, MIPE4.0, CellTiter-Glo, qHTS (AID 1347063; cut-off not given, nearly all actives have AC50 up to about 30 µM;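 note: compound exposure lasted 48 hours before the viability readout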); details: SU-DIPG-IV viability, CellTiter-Glo ATP luminescence
[36] = growth inhibition of DIPG glioma cells, dose response, cell-based, SU-DIPG-XIII, MIPE5.0, CellTiter-Glo, qHTS (AID 1347064; cut-off not given, nearly all actives have AC50 up to about 23 µM); details: SU-DIPG-XIII viability, CellTiter-Glo ATP luminescence
[37] = viability loss in pontine glioma line – cell-based, SU-DIPG-XXV, MIPE5.0, CellTiter-Glo, qHTS, dose response (AID 1347065; cut-off not given, nearly all actives have AC50 up to about 26 µM;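 note: cells exposed to compound for 48 hours before ATP readout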); details: CellTiter-Glo ATP luminescence
[38] = SU-DIPG-VI glioma cell viability, MIPE4.0 library, CellTiter-Glo luminescence, qHTS (AID 1347066; cut-off not given, nearly all actives have AC50 up to about 30 µM;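 note: cells exposed to compound for 48 hours before readout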); details: CellTiter-Glo ATP luminescence
[39] = JHH-DIPG-1 glioma cell viability, MIPE5.0 library, CellTiter-Glo luminescence, qHTS (AID 1347067; cut-off not given, nearly all actives have AC50 up to about 26 µM;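 note: cells exposed to compound for 48 hours before readout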); details: JHH-DIPG-1 glioma viability, CellTiter-Glo ATP luminescence
[40] = SU-DIPG-XXV glioma cell viability, MIPE5.0 library, qHTS (AID 1347068; cut-off not given, nearly all actives have IC50 up to about 30 µM)
[41] = phospholipid biosynthesis inhibitors in animal cells, primary screen, cell-based, LOPAC library, screen 4 (AID 1347384); details: phospholipid biosynthesis inhibition screen, at 10 µM
[42] = survival rescue of mitochondrial mutant cells in low glucose, primary screen, MELAS cybrids, Rieske KO mouse fibroblasts, CellTiter-Glo (AID 1508586;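 active = mean z-score across replicates of 1.96 or higher in either the MELAS or the Rieske mutant cell line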;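 note: z relative to plate mean and SD of compound and empty wells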)
[43] = target: NAD(+) hydrolase SARM1 (Homo sapiens) (UniProt Q6SZW1); assay: SARM1 TIR NADase inhibitors, cell lysate, NAD-Glo luminescence (AID 1508614;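 active = compound whose remaining NAD level is above about 45 nM, limit read from the data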;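 note: higher remaining NAD means stronger inhibition of SARM1 NADase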); details: SAM-TIR HEK293T lysate NADase, at 1 µM, stronger effect = higher value
NAD(+) hydrolase SARM1 (Homo sapiens), sequence (Q6SZW1 whole entry, looked up, the tested form may be a part): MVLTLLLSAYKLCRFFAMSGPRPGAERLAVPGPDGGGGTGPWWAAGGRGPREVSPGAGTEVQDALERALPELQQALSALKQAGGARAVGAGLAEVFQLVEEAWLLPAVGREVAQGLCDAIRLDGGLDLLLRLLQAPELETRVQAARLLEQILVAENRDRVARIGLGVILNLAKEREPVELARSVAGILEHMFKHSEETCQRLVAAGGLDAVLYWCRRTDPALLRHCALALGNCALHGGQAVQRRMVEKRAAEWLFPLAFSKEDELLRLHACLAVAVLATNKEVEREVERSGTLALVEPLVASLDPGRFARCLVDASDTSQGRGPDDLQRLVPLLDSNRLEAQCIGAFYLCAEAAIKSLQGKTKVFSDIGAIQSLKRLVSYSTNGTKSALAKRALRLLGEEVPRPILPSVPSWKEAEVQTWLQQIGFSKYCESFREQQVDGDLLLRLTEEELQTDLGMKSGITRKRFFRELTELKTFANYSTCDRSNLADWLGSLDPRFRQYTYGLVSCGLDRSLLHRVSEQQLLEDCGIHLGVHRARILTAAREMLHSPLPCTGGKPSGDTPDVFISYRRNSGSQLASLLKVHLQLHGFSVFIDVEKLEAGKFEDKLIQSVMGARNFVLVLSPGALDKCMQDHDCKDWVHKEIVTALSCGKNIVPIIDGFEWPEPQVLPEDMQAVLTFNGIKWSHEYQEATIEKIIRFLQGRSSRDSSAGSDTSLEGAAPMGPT

[44] = target: Mitogen-activated protein kinase 7 (Homo sapiens) (UniProt Q13164); assay: ERK5 transactivation activators in reporter cells, primary screen, cell-based, HTS (AID 1508626;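 active = luciferase signal above three times the same-plate solvent-only control wells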;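 note: luciferase driven by Gal4-ERK5 fusion binding five Gal4 sites before minimal TATA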); details: HeLa Gal4-ERK5 transactivation, 18 h, at 5 µM, stronger effect = higher value
Mitogen-activated protein kinase 7 (Homo sapiens), sequence (Q13164 whole entry, looked up, the tested form may be a part): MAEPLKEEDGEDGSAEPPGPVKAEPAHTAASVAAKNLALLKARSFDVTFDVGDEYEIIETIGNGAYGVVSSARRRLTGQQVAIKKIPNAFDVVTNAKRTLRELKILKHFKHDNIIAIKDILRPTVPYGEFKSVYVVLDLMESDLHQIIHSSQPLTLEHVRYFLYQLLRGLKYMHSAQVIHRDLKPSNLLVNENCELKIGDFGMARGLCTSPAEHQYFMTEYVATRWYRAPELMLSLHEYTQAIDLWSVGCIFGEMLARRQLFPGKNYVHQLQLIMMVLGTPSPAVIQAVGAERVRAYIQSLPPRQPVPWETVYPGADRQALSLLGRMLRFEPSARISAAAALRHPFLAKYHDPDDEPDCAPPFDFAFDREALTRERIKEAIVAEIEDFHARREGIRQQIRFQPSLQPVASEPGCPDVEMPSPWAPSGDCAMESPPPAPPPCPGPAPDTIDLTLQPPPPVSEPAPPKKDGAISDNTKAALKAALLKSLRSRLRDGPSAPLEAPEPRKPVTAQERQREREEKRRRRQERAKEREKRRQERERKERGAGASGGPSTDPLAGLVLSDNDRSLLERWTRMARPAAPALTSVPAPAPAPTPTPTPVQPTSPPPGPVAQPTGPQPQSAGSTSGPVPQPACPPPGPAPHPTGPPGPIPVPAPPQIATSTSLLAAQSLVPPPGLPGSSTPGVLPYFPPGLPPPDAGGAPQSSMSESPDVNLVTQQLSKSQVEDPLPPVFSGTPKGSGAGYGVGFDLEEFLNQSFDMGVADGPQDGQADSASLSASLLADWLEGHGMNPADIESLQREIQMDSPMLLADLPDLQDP

F380Y = assay: modulators of BK channel variants, profiling panel, selectivity assay, cell-based, U2OS BacMam, thallium flux, beta subunits (AID 1259406;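 active = thallium flux through the channel raised or lowered by more than 3 SD from vehicle-only wells, actives on both sides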;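 note: initial slope of Thallos dye fluorescence rise after thallium is added; log ratio against the mean of 0.3% DMSO vehicle wells on the same plate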); details: at 30 µM
F380Y/beta2Delta = assay: as above; details: at 30 µM
[45] = target: Calcium-activated potassium channel subunit alpha-1 (Homo sapiens) + Leucine-rich repeat-containing protein 26 (Homo sapiens) (UniProt Q12791+Q2I0M4); assay: as above; details: F380Y/Slo1WT/gamma1, at 30 µM
Calcium-activated potassium channel subunit alpha-1 (Homo sapiens) + Leucine-rich repeat-containing protein 26 (Homo sapiens), sequence (Q2I0M4 whole entry, looked up, one chain of several): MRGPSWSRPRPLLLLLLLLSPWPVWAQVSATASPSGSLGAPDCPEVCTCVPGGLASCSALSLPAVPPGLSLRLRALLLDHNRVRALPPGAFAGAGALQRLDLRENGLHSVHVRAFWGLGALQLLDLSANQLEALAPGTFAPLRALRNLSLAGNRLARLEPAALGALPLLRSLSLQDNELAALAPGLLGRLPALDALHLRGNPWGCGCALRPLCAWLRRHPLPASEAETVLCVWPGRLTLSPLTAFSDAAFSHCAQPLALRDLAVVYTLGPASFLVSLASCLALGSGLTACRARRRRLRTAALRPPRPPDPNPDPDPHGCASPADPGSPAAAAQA

R275C = assay: as above; details: at 30 µM
R275C/beta1 = assay: as above; details: at 30 µM
R275C/beta2Delta = assay: as above; details: at 30 µM

In the case of `Nc1c2c(nc3ccccc13)CCCC2`, the fluorescence slope change [1] is reported as 56.2% (active), the inhibition [2] is reported as -14.1% and the score [3] is reported as 1.21. It also gave a rescue above control [4] of -13.1, a cytochrome c release ratio [5] of 0.63 and an inhibition of aggregation [6] of 38.8%. The normalised LDH release [7] was 0.878, the glutamate uptake change [8] was 4.59% and the inclusion score [9] was 2. The aggregation suppression score [10] was 1.23, the period change [11] was -0.225 h (inactive) and the survival [12] was 6.42 (inactive). The inhibition [13] was -2% (inactive), the fluorescence ratio (interference) [14] was 1 (inactive) and the fluorescence ratio [15] was 0.95 (inactive). For the same compound, the inhibition [16] was -4.36% (inactive), the inhibition [17] was -0.1% (inactive) and the fluorescence ratio [18] was 0.85 (inactive). The z-score [19] was -0.542 (inactive), the nuclear beta-catenin stimulation ([20]; at 10 µM) was 1.3% (inactive) and the nuclear beta-catenin stimulation ([20]; stimulation, at 2 µM) was 2.2%. The insulin secretion stimulation [21] was 32.7% (active), the viability decrease [22] was 2.75% (inactive) and the tube area decrease [23] was 19% (inactive). For the same compound, the GLP1 secretion stimulation [24] was 13% (inactive), the inhibition of viability [25] was 4.9% (inactive) and the viability decrease (inhibition) [26] was 22.5% (inactive). The viability decrease (inhibition) [27] was 3.1% (inactive), the inhibition [28] was -0.369% (inactive) and the mean signal [29] was 215 (inactive). For the same compound, the red/green cell ratio (normalised) ([30]; actives lie on both sides, counts scaled to control wells, 1 = unselective) was 1.47 (inactive), the normalised cell number ([30]; measured here: epithelial PC-3E GFP cell survival) was 0.89 and the normalised cell number ([30]; measured here: mesenchymal TEM4-18 mCherry cell survival) was 1.3. The remaining activity [31] was 109% (inactive), the outcome [32] was “inactive” and the outcome [33] was “inactive”. For the same compound, the outcome [34] was “inactive”, the outcome [35] was “inactive” and the outcome [36] was “inactive”. The outcome [37] was “inactive”, the outcome [38] was “inactive” and the outcome [39] was “inactive”. The outcome [40] was “inactive”, the outcome [41] was “inactive” and the z-score ([42]; MELAS cybrid survival, CellTiter-Glo 48 h, stronger effect = higher value) was 0.221 (inactive) and 0.852 (inactive). The z-score ([42]; Rieske KO mouse fibroblast survival, CellTiter-Glo 72 h) was 0.161 and -0.102, the remaining NAD [43] was 10 nM (inactive) and the luciferase signal [44] was 164 AU (inactive). For the same compound, the log fold change Tl+ flux (F380Y) was 0.0646 (inactive), the log fold change Tl+ flux (F380Y/beta2Delta) was -0.00945 (inactive) and the log fold change Tl+ flux [45] was 0.00974 (inactive). For the same compound, the log fold change Tl+ flux (R275C) was 0.0238 (inactive), the log fold change Tl+ flux (R275C/beta1) was -0.0128 (inactive) and the log fold change Tl+ flux (R275C/beta2Delta) was -0.0194 (inactive).
